Screens deposited in PubChem by several laboratories.
Only some compounds are listed: those with a hit (about 3.8% of all), similar ones and a draw of the others.
tim10-1 inh – growth inhibitors of tim10-1 mutant yeast, primary screen, luminescence, uHTS; S. cerevisiae tim10-1 ts strain growth, BacTiter-Glo, 24 h; inhibition, % at 20 µM; actives 2.2% (n = 330,000);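 active means inhibition of at least 40%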;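 further: mutant grown at 25 °C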
NALP3 yeast inh – NALP3 inflammasome inhibitors in reconstituted yeast, primary screen, luminescence, uHTS; actives 0.39% (n = 330,000); inhibition, % at 10 µM; Yeast reconstituted NLRP3/ASC/caspase-1, beta-gal luminescence, 24 h;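 active means inhibition of 50% or more; inactive means inhibition below 50%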
TIM10 inh – growth inhibitors of isogenic TIM10 control yeast, primary screen, counter-screen for tim10-1 yeast inhibitor project, luminescence, uHTS. inhibition, % at 10 µM. S. cerevisiae TIM10 strain growth, BacTiter-Glo luminescence, 24 h. actives 1.4% (n = 330,000);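 active means inhibition of 40% or more at the single tested concentration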;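 further: wild-type TIM10 isogenic control strain grown at permissive 25 °C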
CR mimetic SO – reduction of superoxide in aged yeast, primary screen, HTS. S. cerevisiae aged cells, superoxide DHE fluorescence; active compounds read low. superoxide response (% of plate mean), % at 10 µM. actives 0.18% (n = 330,000). AID 2690, 2010;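 active means superoxide response under a set limit, about three screen SD below normal, cut at about 65% in these data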;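 further: yeast aged for seven days with compound at 30 °C before DHE staining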
tim23-1 inh – growth inhibitors of tim23-1 mutant yeast, primary screen, luminescence, uHTS; actives 1.3% (n = 330,000); inhibition, % at 20 µM; S. cerevisiae tim23-1 growth, BacTiter-Glo luminescence, 24 h; AID 463212, 2010;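 active means growth inhibition of the mutant yeast at or above 50%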;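 further: temperature-sensitive mutant grown at 25 °C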
NALP3 yeast conf – NALP3 inhibitors retested in yeast, confirmation, luminescence, single concentration | shares compounds with NALP3 yeast inh | actives 81% (n = 1,300) | inhibition, % at 10 µM | yeast expressing human NALP3; in the data active means inhibition above about 48%
Casp1 ASC ctr – CASP1-PYCARD signaling inhibition in yeast, confirmatory test, counterassay for NLRP3 inhibitor program, one-dose | shares compounds with NALP3 yeast inh | yeast expressing Caspase-1-ASC, luminescence counter screen | inhibition, % at 10 µM | actives 66% (n = 1,000)
NALP3 retest – NALP3 inhibitors in yeast, repeat test, confirmation, luminescence, single concentration, retest; shares compounds with NALP3 yeast inh; inhibition, % at 10 µM; yeast expressing human NALP3, luminescence read-out; actives 53% (n = 1,000)
Large screens that a line does not name were inactive (follow-up assays come after a bar, where shown). Unless noted, no stated cut-off is given here; in the data, active means inhibition above about 50%; inactive means the rest.

CC(=O)Oc1ccc(Oc2ccc(-c3noc(C)n3)cc2)cc1	NALP3 yeast inh 56 | NALP3 yeast conf 72 | Casp1 ASC ctr 70 | NALP3 retest 56
COc1cc(OC)cc(-c2cc3cc4c(cc3cn2)OCO4)c1	NALP3 yeast inh 56 | NALP3 yeast conf 56 | Casp1 ASC ctr inactive | NALP3 retest inactive
CCOC(=O)c1ccc(OC(=O)CCCCCN=C(N)N)cc1	none
O=C(CCCN1C(=O)c2ccccc2C1=O)Nc1ccc(S(=O)(=O)N2CCOCC2)cc1	none
CCOc1ccccc1NC(=O)C1CCCN1S(=O)(=O)c1ccccc1C(F)(F)F (stereo unspecified)	none
CCCCCc1nnc(NC(=O)OCCC)s1	NALP3 yeast inh 54 | NALP3 yeast conf 73 | Casp1 ASC ctr 57 | NALP3 retest inactive
Cc1ccc(/C=C2\SC(=S)N(c3cccnc3)C2=O)cc1	NALP3 yeast inh 54 | NALP3 yeast conf inactive
CCOc1ncnc2c1[nH]c1ccccc12	NALP3 yeast inh 61 | NALP3 yeast conf 82
CCn1c(COc2ccc(C)cc2)nc2ccccc21	NALP3 yeast inh 65 | NALP3 yeast conf 79
COc1ccc(Nc2c(C)cccc2C)cc1	none | NALP3 yeast conf inactive
CCN(CC)c1ncnc2sc3c(c12)CCC3	NALP3 yeast inh 61 | NALP3 yeast conf 64 | Casp1 ASC ctr 67 | NALP3 retest 57
COc1cccc(OCC(Cn2cnc3ccccc32)OC(C)=O)c1 (stereo unspecified)	none
CS/C(=N\S(=O)(=O)c1cccs1)Nc1cccc(Cl)c1C	none | NALP3 yeast conf inactive
Clc1cc2nc3ccccn3c2cc1Cl	NALP3 yeast inh 67 | NALP3 yeast conf inactive
O=c1c2ccccc2nc2n1CC/C2=C\N1CCN(c2ccc([N+](=O)[O-])cc2)CC1	none
COc1ccccc1CC(=O)O/N=C(\N)c1ccccn1	none
CCOC(=O)c1c(-c2ccccc2)nc2ccccn12	NALP3 yeast inh 97 | NALP3 yeast conf 99 | Casp1 ASC ctr 99 | NALP3 retest 99
CSc1nc2ccc(S(=O)(=O)N3CCCCC3)cc2s1	NALP3 yeast inh 63 | NALP3 yeast conf 82 | Casp1 ASC ctr inactive | NALP3 retest inactive
Cn1cc(/C(Cc2ccccc2)=N\O)c2ccccc21	NALP3 yeast inh 56 | NALP3 yeast conf 68 | Casp1 ASC ctr inactive | NALP3 retest inactive
O=C(CCc1ccccc1)NC(=S)Nc1ccccc1[N+](=O)[O-]	none
O=C(c1nc2ccccc2s1)N1CCSCC1	none
O=C(Nc1nc2ccc(S(=O)(=O)N3CCCC3)cc2s1)C1CCCCC1	none
O=S(=O)(c1ccc(Cl)s1)N1CCN(CCc2ccccc2)CC1	NALP3 yeast inh 60 | NALP3 yeast conf 76 | Casp1 ASC ctr 63 | NALP3 retest 53
CC1O[C@@H](O[C@H](C)CC/C=C/C(=O)O)C(O)C[C@H]1O (stereo partly specified)	none
Cc1nc2sc(-c3ccccc3)cc2c(=O)n1-n1cccc1	NALP3 yeast inh 52 | NALP3 yeast conf 71 | Casp1 ASC ctr 58 | NALP3 retest inactive
CNC(=O)NC(=O)C(c1ccccc1)N(C)CC1COc2ccccc2O1 (stereo unspecified)	none
O=c1[nH]c(C2CCCN(S(=O)(=O)Cc3ccccc3)C2)nc2c1nnn2Cc1cccc(Cl)c1 (stereo unspecified)	none
Cc1ccc(C(=O)/C=C/c2ccc(F)cc2)o1	none
CC(C)(C)C(=O)Nc1ccc(N=Nc2ccccc2)cc1	NALP3 yeast inh 53 | NALP3 yeast conf 65 | Casp1 ASC ctr inactive | NALP3 retest inactive
CC(=O)c1cccc(NC(=O)c2ccc(NC(=O)CC3SC(N4CCCCC4)=NC3=O)cc2)c1 (stereo unspecified)	none
COc1ccnc(Oc2ccccc2)c1C(=O)N/C=N/OCc1ccccc1F	none
CCSc1nnc(NC(=O)c2cccs2)s1	NALP3 yeast inh 53 | NALP3 yeast conf 64 | Casp1 ASC ctr inactive | NALP3 retest inactive
Cc1nc(SCc2ccc(OCCC(C)C)cc2)n[nH]1	NALP3 yeast inh 76 | NALP3 yeast conf 84 | Casp1 ASC ctr 93 | NALP3 retest 89
Cc1nc2c3ccccc3nc(NNC(=O)CCC(=O)NCCN3CCN(c4ccccc4F)CC3)n2n1	NALP3 yeast inh 52 | NALP3 yeast conf 76 | Casp1 ASC ctr 54 | NALP3 retest 71
O=C(COC(=O)c1nn(-c2ccccc2C(F)(F)F)cc1O)c1ccc(OC(F)F)cc1	none
Cn1c(=NC(=O)COc2ccccc2)sc2ccccc21	NALP3 yeast inh 60 | NALP3 yeast conf inactive
CCn1c2ccccc2c2nc3cc(OC)c(OC)cc3nc21	none
O=S(=O)(c1ccsc1)N1CC=C(c2ccccc2)CC1	NALP3 yeast inh 58 | NALP3 yeast conf 61 | Casp1 ASC ctr inactive | NALP3 retest inactive
CCCN1CCCc2cc(CN)ccc21	NALP3 yeast inh 54 | NALP3 yeast conf 60
Cc1ccccc1-c1ccc(Nc2ccc(N3CCOCC3)cc2)nn1	NALP3 yeast inh 64 | NALP3 yeast conf 74 | Casp1 ASC ctr 60 | NALP3 retest 62
CC1(C(=O)NC2CCCC2)CCC(=O)N1Cc1ccccc1Cl (stereo unspecified)	none
N/C(=N\OC(=O)c1ccc2ccccc2c1)c1cccc([N+](=O)[O-])c1	none
CSCC[C@H](N)C(=O)NCC1CCC(C(=O)Nc2ccc3c(c2)OCO3)CC1 (stereo partly specified)	none
CC1(C)CC(c2nc(-c3ccc([N+](=O)[O-])cc3)cs2)CCO1 (stereo unspecified)	none | NALP3 yeast conf inactive
CC(Oc1ccc(F)cc1)C(=O)Nc1cc(C(F)(F)F)ccc1-n1cncn1 (stereo unspecified)	none | NALP3 yeast conf 64 | Casp1 ASC ctr inactive | NALP3 retest inactive
CCc1noc(C)c1C(=O)Nc1cc(S(=O)(=O)N2CCOCC2)ccc1N1CCN(CC)CC1	none
Cc1cc(C(F)(F)F)c2c(C)nn(-c3ccccc3)c2n1	none
CCOC(=O)c1cc(/C(C)=N/OC(=O)c2ccc(C(C)(C)C)cc2)on1	none
CC(C)(C)c1ccc(C(=O)NC(=S)N2CCCC2)cc1	NALP3 yeast inh 63 | NALP3 yeast conf 49 | Casp1 ASC ctr 80 | NALP3 retest 71
CCc1c(C2(O)CCCCC2)[nH]c2ncccc12	none
CCOC(=O)N1CCC2(CC1)NCCc1c2[nH]c2ccccc12	none
O=C1/C(=C/c2ccccn2)SC(=S)N1c1cccc(O)c1	NALP3 yeast inh 81 | NALP3 yeast conf 74 | Casp1 ASC ctr 80 | NALP3 retest 51
O=C(Nc1ccc2c(c1)OCO2)c1cccc(Cl)c1	NALP3 yeast inh 56 | NALP3 yeast conf 58 | Casp1 ASC ctr 62 | NALP3 retest 61
COCCCNC(=S)N(CCO)Cc1cc2cc3c(cc2[nH]c1=O)OCO3	none
